Source: ChEMBL document CHEMBL3988442, “University of Dundee, Small-Polar-MMV Screening Library” (2021)
Hit rate of the full screen: of about 48,000 compounds, about 13,000 (27%) showed an effect of 50% or more. The list shows a part of the results.

test system: Wolbachia pipientis; assay: Anti-Wolbachia Cell-Based Screen; assay type: functional; design: scale not given: in the data most compounds retested in dose-response had high values; details: 5 µM

| SMILES | Percent Effect |
| --- | --- |
| CC(C)N(Cc1ccc(C(=O)O)o1)C(C)C.Cl | -3.405% |
| COC(=O)CC(c1ccc(OC)c(OC)c1)c1oc(C)cc(=O)c1O (centres undefined) | 10.24% |
| Cc1noc(NCc2cn(C)nc2-c2cccnc2)n1 | 76.51% |
| Cl.c1nc(N2CCOCC2)ncc1-c1cncn1CCCN1CCCCC1 | 140.4% |
| CCn1ncc2c1CCCC2NCc1ccc(OC)c(C)c1 (centres undefined) | -3.93% |
| COc1ccc(C2=CNC(C(F)(F)F)=CC2N)cc1 (centres undefined) | 99.44% |
| CC(=O)N1CCCC(c2ccnc(Nc3cnccn3)n2)C1 (centres undefined) | 113.3% |
| CCc1ccc(CN2CCN(Cc3ncc[nH]3)[C@H]3CS(=O)(=O)C[C@H]32)nc1 | 8.56% |
| CCC[C@@H]1CN(Cc2cc(OC)c3c(c2)OCO3)C[C@H]1C(=O)O | 0.814% |
| Cc1cc(C(F)(F)F)nc(CCNC(C)Cn2nc(C)cc2C)n1 (centres undefined) | 119.2% |
| COc1cccc(CCC(=O)N2CCN(Cc3noc(C)n3)CC2)c1 | -5.031% |
| CCC1c2ccsc2CCN1C(=O)NCc1cc[nH]n1 (centres undefined) | 5.553% |
| COC(=O)c1cccc(OCCn2nc(-c3cccs3)oc2=O)c1 | 2.853% |
| CCc1ccc(C(=O)O)cc1S(=O)(=O)Nc1ccc(F)c(C#N)c1 | 3.443% |
| CNC(=O)N1CCOCC1c1c(C)nn(C)c1C (centres undefined) | -10.34% |
| OCC1CCCCN1Cc1nc(Cc2ccccc2)no1 (centres undefined) | 15.34% |
| Cc1cc(Nc2ccc3c(c2)CC(=O)N3)nc(C2CC2)n1 | -4.534% |
| COCCN(Cc1ccoc1)C(=O)c1ccccc1OC | 102.9% |
| CCN1CCC(N[C@@H]2CC[C@@H]2NC(=O)Cc2csc(C)n2)CC1 | 2.853% |
| O=C(Cc1ccc(F)cc1Cl)N1CC[C@H](CO)[C@@H](O)C1 | 3.077% |
| Cc1ccn(Cc2nc(C(C)OCC(C)C)no2)c(=O)c1 (centres undefined) | 12.04% |
| CCN(Cc1ccncc1)C(=O)C(C)n1ccnc1C(C)C (centres undefined) | 110.2% |

| SMILES | Percent Effect |
| --- | --- |
| Cc1nc2cc(C3CCN(Cc4cccc(F)c4F)C3)nn2c(O)c1C.O=C(O)CC(O)(CC(=O)O)C(=O)O (centres undefined) | -10.9% |
| CSc1ccc(-c2nc(CN3CCCC(CNC(C)=O)C3)c(C)o2)cc1 (centres undefined) | 24.94% |
| CC1(C)CN(C(=O)c2ccccc2-n2cncn2)CC1(C)O (centres undefined) | -36.51% |
| CCC(O)CN1CCN(C(=O)c2ccn(-c3cccc(F)c3)n2)CC1 (centres undefined) | -17.79% |
| CCOc1ncccc1C(=O)NC1CCCN(c2ncccn2)C1 (centres undefined) | 120.7% |
| Cc1cc(NC(=O)CN2CCOC(Cn3cccn3)C2)n(C)n1 (centres undefined) | -0.9893% |
| CCSc1ccccc1C(=O)N1CCC(S(=O)(=O)c2nncn2C)CC1 | -2.113% |
| Cn1cc(CNC(=O)NCCOc2ccc(F)c(F)c2)cn1 | -13.41% |
| Fc1ccccc1CN1C[C@@H](OCc2ccncc2)[C@H]2OCCC[C@H]21.O=C(O)C(F)(F)F.O=C(O)C(F)(F)F | 11.15% |
| c1nc2onc(C3CC3)c2cc1-c1nnc(C2CC2)o1 | -6.537% |
| O=C1CC(NCc2cccc(O)c2)CN1CCc1cccc(Cl)c1 (centres undefined) | 126.2% |
| O=C(c1c[nH]c(=O)c(Cl)c1)N1CCc2ccccc2C1 | 10.27% |
| Cc1ccc(NC(=O)C2CSCN2C(=O)c2cc[nH]n2)c(C)c1 (centres undefined) | 9.143% |
| COc1ccc(C2CCCCCN2Cc2nnc(C)o2)cc1 (centres undefined) | -42.58% |
| CC(CNC(=O)c1cccc(C#N)c1)N1CCc2ccccc21 (centres undefined) | -2.298% |
| Cc1cccc(CN2CCO[C@@H]3CC(COc4ccccn4)C[C@H]32)n1.O=C(O)C(F)(F)F.O=C(O)C(F)(F)F (some centres undefined) | 94.81% |
| Cc1ccc(NS(=O)(=O)c2c[nH]c3ncccc23)nc1 | 17.74% |
| NC(=O)N1CCc2ncc(CNC(=O)CC3CC3)n2CC1 | 111.4% |
| COc1cccc(CCNC(=O)CN2CCCC2c2noc(C)n2)c1 (centres undefined) | -3.314% |
| CC1N(c2cnn(C)c2)C(=O)COC12CCN(Cc1ccco1)CC2.O=C(O)C(F)(F)F (centres undefined) | 117% |
| Cc1cc(C(=O)N2C[C@@H]3[C@@H](CN(C)CCCn4cccn4)[C@@H]3C2)c(C)o1 | 2.079% |
| Cn1nnnc1SCc1cc2c(cc1Cl)OCO2 | 119.1% |

| SMILES | Percent Effect |
| --- | --- |
| Cc1nc(CN2CCCN(CC(=O)Nc3cccnc3)CC2)no1 | -4.253% |
| O=C1CC2(CCN(C(=O)Cc3cc4c(cc3Cl)OCCO4)C2)C(=O)N1 (centres undefined) | -1.867% |
| Cc1nc(N2CCN(C)CC2)ncc1C(=O)N1CCN(C)CC1 | 120.1% |
| COc1ccc2[nH]c(C[C@@H]3C[C@@H](C(C)C)[C@H](CN(C)C)C=C3C)nc2c1 | -3.029% |
| CC(C)CN1C(=O)CO[C@@H]2CN(C(=O)[C@H]3CCCO3)C[C@H]21 | -3.768% |
| COc1ncccc1C1CC(=O)NCc2nc3ccccn3c21 (centres undefined) | -11.47% |
| CSc1ncccc1C(=O)Nc1ccc(Cn2ccccc2=O)cc1 | 85.69% |
| COc1cc(N2CC[C@@H](OC)[C@@H]2Cc2cnn(C)c2)ncn1 | 110.7% |
| COCc1cn(CC2CCN(Cc3nc(C)c[nH]3)CC2)nn1 | 122.2% |
| CCn1nc(C)cc1C(=O)NCc1cccnc1N(C)C | -6.394% |
| CN(Cc1ccccn1)C1COC2(CCN(Cc3nccs3)CC2)C1 (centres undefined) | -7.584% |
| CCN(C)S(=O)(=O)NC(C)c1cnc(N(C)C2CCCCC2)nc1C (centres undefined) | -0.2104% |
| Cc1ccc(C(=O)Nc2cccc3c2C(=O)NC3)c(C)n1 | -2.739% |
| COc1ccc(CNC2CCC(O)CC2)cc1OCCCC#N (centres undefined) | 107.9% |
| CCN1CCC(CC(=O)NCC(O)c2cccc(OC)c2)CC1 (centres undefined) | 5.929% |
| CN(CC(=O)N(C)C(c1ccc(Cl)cc1)c1cccnc1)C1CC1 (centres undefined) | 97.71% |
| O=c1[nH]ccc2cc(-c3cc(O)cc(CCC4CCCCN4)c3)ccc12 (centres undefined) | -30.56% |
| Cl.Cn1nc(C2CCCN(Cc3cc(F)cc(F)c3)C2)c2nccnc21 (centres undefined) | 114.5% |
| CCOCCCn1c(NC(=O)c2cc(C)no2)nc2ccccc21 | 106.1% |
| O=C(Cc1ccccc1F)NCC1CCN(CCc2ccccc2)C1 (centres undefined) | -7.846% |
